Laboratory results taken from the supplement of paper PMC11001985.
Unmarked numbers belong to inactive results.

Compound: C#CCNC(=O)CCSSCCC(=O)NCCc1ccc(C=O)c(C=O)c1
Assay: lysine labeling ratio R10:1 (500 µM / 50 µM probe), SILAC-ABPP in living cells; higher = lower intrinsic lysine reactivity toward the probe, active = 2 or less
Conditions: HeLa; probe concentrations 500 vs 50 µM
Method in brief: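 With forward and reverse label swaps, light and heavy SILAC HeLa cells, alive and in PBS at room temperature, were exposed to either 500 µM or 50 µM of an alkyne-tagged lysine probe bearing a disulfide link. After mixing, lysates were clicked to biotin-azide, cut with trypsin, pulled down on neutravidin, freed with DTT, alkylated and analysed on a TIMS-TOF Pro by LC-MS/MS. The per-lysine value R is the median over forward and reverse replicates of the filtered median high-probe/low-probe MS1 peptide ratio. It is capped at 20.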

Sequence of UniProt P35579 (P35579 whole entry): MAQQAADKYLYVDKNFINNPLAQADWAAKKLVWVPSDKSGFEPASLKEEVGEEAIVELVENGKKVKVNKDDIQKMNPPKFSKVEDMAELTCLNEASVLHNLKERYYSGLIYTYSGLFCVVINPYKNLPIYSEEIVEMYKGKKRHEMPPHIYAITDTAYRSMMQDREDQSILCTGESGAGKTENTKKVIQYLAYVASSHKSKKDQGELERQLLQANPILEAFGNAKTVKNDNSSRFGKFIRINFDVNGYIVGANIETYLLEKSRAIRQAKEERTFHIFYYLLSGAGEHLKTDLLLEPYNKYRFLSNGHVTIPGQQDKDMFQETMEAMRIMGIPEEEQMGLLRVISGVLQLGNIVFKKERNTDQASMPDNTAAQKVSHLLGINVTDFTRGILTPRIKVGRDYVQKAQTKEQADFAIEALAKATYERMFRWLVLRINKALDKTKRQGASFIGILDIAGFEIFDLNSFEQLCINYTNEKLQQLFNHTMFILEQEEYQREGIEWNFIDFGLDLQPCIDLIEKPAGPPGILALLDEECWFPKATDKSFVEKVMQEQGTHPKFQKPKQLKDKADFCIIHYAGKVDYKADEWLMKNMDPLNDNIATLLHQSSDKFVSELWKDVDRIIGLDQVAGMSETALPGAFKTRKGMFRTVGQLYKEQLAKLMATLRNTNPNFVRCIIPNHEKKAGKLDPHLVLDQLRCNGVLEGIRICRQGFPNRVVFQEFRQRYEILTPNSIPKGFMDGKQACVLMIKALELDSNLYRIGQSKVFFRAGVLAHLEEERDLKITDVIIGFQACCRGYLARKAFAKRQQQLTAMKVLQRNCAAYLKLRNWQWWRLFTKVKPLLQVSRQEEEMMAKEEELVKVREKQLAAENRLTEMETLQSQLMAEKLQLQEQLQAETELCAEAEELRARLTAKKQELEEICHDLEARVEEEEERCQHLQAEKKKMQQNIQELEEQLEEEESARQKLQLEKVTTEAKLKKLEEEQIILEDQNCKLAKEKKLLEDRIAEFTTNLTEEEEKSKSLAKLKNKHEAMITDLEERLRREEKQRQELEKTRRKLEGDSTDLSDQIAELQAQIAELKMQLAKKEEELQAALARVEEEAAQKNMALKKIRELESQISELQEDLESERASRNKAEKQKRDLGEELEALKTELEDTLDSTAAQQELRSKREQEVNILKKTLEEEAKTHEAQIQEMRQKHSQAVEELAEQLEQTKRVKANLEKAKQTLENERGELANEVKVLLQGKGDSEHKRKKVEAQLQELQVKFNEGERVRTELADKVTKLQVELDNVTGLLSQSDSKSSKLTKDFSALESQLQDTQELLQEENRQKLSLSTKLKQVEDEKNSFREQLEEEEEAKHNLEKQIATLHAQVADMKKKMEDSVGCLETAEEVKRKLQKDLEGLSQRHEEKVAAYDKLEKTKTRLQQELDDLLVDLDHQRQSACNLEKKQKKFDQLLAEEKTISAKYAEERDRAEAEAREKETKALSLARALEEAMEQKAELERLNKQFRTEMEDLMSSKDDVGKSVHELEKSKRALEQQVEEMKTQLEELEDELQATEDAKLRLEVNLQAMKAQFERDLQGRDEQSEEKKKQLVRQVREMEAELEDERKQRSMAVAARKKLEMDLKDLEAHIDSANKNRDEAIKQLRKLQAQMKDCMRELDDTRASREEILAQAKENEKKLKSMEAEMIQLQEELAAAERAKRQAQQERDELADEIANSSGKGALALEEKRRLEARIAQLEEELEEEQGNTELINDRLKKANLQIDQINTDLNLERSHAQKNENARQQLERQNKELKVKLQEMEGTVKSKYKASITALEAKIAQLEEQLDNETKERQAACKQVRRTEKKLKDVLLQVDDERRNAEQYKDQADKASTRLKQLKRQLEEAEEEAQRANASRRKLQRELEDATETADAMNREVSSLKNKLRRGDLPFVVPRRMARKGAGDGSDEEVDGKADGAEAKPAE
Sequence of UniProt P21333 (P21333 whole entry): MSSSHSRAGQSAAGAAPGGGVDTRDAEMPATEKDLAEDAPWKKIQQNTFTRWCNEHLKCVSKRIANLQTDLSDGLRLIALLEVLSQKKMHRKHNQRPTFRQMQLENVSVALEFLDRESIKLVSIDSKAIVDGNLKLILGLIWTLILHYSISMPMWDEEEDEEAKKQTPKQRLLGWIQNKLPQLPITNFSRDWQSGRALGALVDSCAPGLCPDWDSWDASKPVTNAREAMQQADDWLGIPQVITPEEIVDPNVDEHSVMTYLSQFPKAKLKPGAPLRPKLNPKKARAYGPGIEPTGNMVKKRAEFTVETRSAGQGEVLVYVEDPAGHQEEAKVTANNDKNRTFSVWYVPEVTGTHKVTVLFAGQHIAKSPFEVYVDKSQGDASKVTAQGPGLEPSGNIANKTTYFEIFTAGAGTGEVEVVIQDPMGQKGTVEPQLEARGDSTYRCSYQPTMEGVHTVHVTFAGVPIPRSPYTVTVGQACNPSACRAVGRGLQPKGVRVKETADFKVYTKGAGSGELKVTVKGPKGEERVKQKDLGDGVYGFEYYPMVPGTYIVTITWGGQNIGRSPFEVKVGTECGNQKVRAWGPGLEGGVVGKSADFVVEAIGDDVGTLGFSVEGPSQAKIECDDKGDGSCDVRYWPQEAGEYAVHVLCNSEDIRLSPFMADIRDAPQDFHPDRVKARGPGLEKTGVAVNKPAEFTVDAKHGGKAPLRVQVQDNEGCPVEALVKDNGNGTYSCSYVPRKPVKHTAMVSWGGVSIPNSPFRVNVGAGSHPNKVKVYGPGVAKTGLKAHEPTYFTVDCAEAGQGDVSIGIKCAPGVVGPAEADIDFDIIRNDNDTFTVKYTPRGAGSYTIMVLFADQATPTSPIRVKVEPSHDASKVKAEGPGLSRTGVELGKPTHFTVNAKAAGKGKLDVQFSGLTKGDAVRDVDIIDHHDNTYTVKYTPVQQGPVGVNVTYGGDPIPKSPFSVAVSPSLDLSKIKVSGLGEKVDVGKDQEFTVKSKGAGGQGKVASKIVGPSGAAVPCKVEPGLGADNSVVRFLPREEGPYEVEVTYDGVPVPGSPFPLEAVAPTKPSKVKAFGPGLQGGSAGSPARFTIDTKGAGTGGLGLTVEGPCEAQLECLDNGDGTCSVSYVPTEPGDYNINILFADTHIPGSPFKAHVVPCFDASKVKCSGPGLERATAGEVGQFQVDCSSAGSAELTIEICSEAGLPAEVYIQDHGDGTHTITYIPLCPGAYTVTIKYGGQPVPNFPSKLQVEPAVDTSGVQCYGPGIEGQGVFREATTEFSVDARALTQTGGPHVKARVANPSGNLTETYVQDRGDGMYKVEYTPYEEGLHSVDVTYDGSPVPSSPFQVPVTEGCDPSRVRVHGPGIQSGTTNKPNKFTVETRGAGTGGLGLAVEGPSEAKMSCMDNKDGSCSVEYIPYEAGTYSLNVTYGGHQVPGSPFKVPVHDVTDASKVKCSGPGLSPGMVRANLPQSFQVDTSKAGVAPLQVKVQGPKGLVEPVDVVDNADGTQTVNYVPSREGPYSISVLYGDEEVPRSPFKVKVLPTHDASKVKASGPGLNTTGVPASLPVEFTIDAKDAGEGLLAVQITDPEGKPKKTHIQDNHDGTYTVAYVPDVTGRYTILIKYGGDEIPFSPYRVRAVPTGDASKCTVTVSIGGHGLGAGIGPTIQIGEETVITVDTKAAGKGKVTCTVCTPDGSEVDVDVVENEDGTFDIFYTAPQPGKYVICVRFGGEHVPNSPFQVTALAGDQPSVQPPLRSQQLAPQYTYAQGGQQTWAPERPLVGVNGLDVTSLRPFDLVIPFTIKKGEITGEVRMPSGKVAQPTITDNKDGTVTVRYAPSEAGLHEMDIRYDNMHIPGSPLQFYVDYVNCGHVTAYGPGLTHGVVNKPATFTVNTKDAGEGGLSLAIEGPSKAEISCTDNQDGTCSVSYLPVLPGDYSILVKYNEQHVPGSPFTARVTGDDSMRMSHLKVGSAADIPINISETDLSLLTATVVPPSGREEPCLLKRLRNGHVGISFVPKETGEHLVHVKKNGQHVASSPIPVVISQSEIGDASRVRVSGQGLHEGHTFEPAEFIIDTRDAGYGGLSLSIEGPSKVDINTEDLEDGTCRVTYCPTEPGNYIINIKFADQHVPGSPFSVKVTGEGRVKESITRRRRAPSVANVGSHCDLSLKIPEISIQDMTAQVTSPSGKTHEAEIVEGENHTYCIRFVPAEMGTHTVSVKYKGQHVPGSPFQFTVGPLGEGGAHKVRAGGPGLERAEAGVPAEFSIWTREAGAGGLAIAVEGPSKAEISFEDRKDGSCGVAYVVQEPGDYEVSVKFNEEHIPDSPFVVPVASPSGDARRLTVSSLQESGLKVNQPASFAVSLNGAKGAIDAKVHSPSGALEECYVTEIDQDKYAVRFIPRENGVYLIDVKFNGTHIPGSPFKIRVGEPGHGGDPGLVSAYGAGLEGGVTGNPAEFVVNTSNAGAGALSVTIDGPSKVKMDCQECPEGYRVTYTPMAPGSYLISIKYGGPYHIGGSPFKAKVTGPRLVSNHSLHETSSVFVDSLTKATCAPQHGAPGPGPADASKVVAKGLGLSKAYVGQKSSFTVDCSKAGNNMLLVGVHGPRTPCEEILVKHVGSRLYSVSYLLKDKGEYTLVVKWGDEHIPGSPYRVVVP
Sequence of UniProt P41091 (P41091 whole entry): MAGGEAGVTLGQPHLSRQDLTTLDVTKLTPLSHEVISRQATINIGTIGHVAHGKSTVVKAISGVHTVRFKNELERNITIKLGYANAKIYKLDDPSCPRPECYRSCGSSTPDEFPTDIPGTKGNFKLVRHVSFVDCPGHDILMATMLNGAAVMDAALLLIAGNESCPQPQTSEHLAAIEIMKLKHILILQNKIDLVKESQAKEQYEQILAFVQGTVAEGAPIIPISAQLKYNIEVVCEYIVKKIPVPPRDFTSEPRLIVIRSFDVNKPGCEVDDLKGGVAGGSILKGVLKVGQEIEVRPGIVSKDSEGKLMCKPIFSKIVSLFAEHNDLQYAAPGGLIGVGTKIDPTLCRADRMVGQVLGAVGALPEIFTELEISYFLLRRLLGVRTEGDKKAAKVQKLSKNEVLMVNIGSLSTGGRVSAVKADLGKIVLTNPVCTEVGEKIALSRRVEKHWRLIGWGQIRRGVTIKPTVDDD

| Target | lysine labeling ratio R10:1 |
| --- | --- |
| DSG2 (lysine site: K362) (UniProt Q14126) | 1.02 (active) |
| MYH9 (lysine site: K1392) (UniProt P35579) | 1.15 (active) |
| TFRC (lysine site: K693) (UniProt P02786) | 5.63 |
| LAMB1 (lysine site: K1370) (UniProt P07942) | 1.61 (active) |
| FZD1 (lysine site: K384) (UniProt Q9UP38) | 0.938 (active) |
| ATP6V0D1 (lysine site: K288) (UniProt P61421) | 1.76 (active) |
| CTNNA1 (lysine site: K199) (UniProt P35221) | 1.43 (active) |
| PTPRF (lysine site: K906) (UniProt P10586) | 4.94 |
| UniProt Q9UHN6 (lysine site: K1177) | 6.32 |
| UniProt Q15149 (lysine site: K1774) | 8.57 |
| FLNB (lysine site: K976) (UniProt O75369) | 1.86 (active) |
| VDAC1 (lysine site: K201) (UniProt P21796) | 3.77 |
| HSPA5 (lysine site: K96) (UniProt P11021) | 1.44 (active) |
| EEF2 (lysine site: K445) (UniProt P13639) | 2.7 |
| CDK5 (lysine site: K33) (UniProt Q00535) | 6.8 |
| NUMA1 (lysine site: K925) (UniProt Q14980) | 2.01 |
| DISP1 (lysine site: K369) (UniProt Q96F81) | 1.37 (active) |
| UniProt P25705 (lysine site: K434) | 1.73 (active) |
| PTPRJ (lysine site: K876) (UniProt Q12913) | 3.12 |
| CCT4 (lysine site: K21) (UniProt P50991) | 3.58 |

| Target | lysine labeling ratio R10:1 |
| --- | --- |
| TKT (lysine site: K543) (UniProt P29401) | 9.07 |
| CDH2 (lysine site: K699) (UniProt P19022) | 10.6 |
| EIF2S3 (lysine site: K70) (UniProt P41091) | 3.79 |
| ITGB1 (lysine site: K105) (UniProt P05556) | 6.92 |
| CD109 (lysine site: K567) (UniProt Q6YHK3) | 3.37 |
| UniProt Q15149 (lysine site: K1908) | 3.91 |
| UniProt P46781 (lysine site: K66) | 2.63 |
| HSPD1 (lysine site: K250) (UniProt P10809) | 2.65 |
| UniProt P55285 (lysine site: K121) | 4.12 |
| FLNA (lysine site: K876) (UniProt P21333) | 4.23 |
| L1CAM (lysine site: K531) (UniProt P32004) | 7.51 |
| CD70 (lysine site: K93) (UniProt P32970) | 3.66 |
| FLNA (lysine site: K1071) (UniProt P21333) | 3.76 |
| SPTAN1 (lysine site: K719) (UniProt Q13813) | 3.93 |
| UniProt P62273 (lysine site: K33) | 1.51 (active) |
| UniProt P26639 (lysine site: K213) | 0.782 (active) |
| MYH9 (lysine site: K1835) (UniProt P35579) | 1.11 (active) |
| SPTBN1 (lysine site: K2177) (UniProt Q01082) | 14.1 |
| NOTCH1 (lysine site: K185) (UniProt P46531) | 1.8 (active) |
| EEF2 (lysine site: K407) (UniProt P13639) | 1.45 (active) |
